Measured values from PubChem BioAssay AID2490 (National Center for Advancing Translational Sciences (NCATS), 2010).
Calls of active or inactive are those of the source. The call rests on the fitted dose curve.

molecular target: Thyroid hormone receptor beta (Homo sapiens) (UniProt P10828); experiment: Secondary Confirmation Assay for Inhibitors of the Interaction of Thyroid Hormone Receptor and Steroid Receptor Coregulator 2, Texas Red Fluoroprobe; settings: TRb LBD / Texas Red SRC2 peptide fluorescence polarization
Excerpt: NIH Molecular Libraries Probe Production Network [MLPCN] NIH Chemical Genomics Center [NCGC] MLPCN Grant: DK058080 Assay Provider: R. Kip Guy, St. Jude Children's Research Hospital NCGC Assay Overview: Thyroid receptor (TR) regulates many homeostatic processes including basal metabolism, cardiovascular function, body weight, and lipid trafficking. TR modulators are potential therapeutics for obesity and hyperlipidemias but current thyroid analogs have undesirable side effects, particularly cardiac stimulation. To identify inhibitors that specifically prevent the interaction of TR with the steroid receptor coregulator 2 (SRC2), a fluorescence polarization assay was screened (Arnold et al., 2006). This assay detects the interaction of the ligand-binding domain of human TRb with a Texas Red labeled SRC2 peptide, corresponding to a 20 amino acid region of the nuclear receptor interaction domain. Small molecule inhibitors that block the interaction of TR and SRC2 are detected by a decrease in fluorescence polarization.
NCGC Assay Protocol Summary: Twenty uL/well 0.6 uM TRb and 20 nM Texas Red labeled SRC2-2 in protein buffer (20mM Tris hydrochloride, pH 7.4, 100mM NaCl, 10% glycerol, 1mM EDTA, 0.01% NP-40, 1mM DTT, 1uM T3 and 4% DMSO) was dispensed into black solid 384-well plates (Costar 3710) using a Biomek FX (Beckman Coulter) liquid handling system. Following transfer of 260 nL compound (ranging from 7 nM to 130 uM), the plates were incubated 3 hr at ambient temperature. The plates were read by an Envision (Perkin Elmer) to detect fluorescence polarization of SRC2 Texas Red (555 nm excitation and 632 nm emission). Arnold, L. A.; Estebanez-Perpina, E.; Togashi, M.; Shelat, A.; Ocasio, C. A.; McReynolds, A. C.; Nguyen, P.; Baxter, J. D.; Fletterick, R. J.; Webb, P.; Guy, R. K. A high-throughput screening method to identify small molecule inhibitors of thyroid hormone receptor coactivator binding. Sci STKE 2006, p 13.

Thyroid hormone receptor beta (Homo sapiens), sequence (P10828 whole entry, looked up, the tested form may be a part): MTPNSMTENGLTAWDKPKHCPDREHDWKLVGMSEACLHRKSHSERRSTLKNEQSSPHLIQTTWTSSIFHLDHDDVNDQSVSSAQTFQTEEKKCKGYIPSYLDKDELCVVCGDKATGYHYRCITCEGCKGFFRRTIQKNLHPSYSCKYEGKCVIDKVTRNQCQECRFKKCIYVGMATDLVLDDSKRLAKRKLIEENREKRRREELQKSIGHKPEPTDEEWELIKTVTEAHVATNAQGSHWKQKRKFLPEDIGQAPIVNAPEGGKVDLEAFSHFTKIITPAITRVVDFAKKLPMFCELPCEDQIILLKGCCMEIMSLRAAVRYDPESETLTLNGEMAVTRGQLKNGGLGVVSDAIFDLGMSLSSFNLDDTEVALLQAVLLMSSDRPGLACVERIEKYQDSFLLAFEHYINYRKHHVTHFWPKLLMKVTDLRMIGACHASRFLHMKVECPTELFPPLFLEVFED

| SMILES | Potency | outcome |
| --- | --- | --- |
| COc1cccc(CNC(=O)COC(=O)c2ccc(S(C)(=O)=O)c([N+](=O)[O-])c2)c1 | 64.6 µM (active) | – |
| N#Cc1ncc(C(=O)OCC(=O)NC2C3CC4CC(C3)CC2C4)cn1 (stereo not given) | – | inactive |
| CS(=O)(=O)c1ccc(C(=O)OC(C(=O)NC2C3CC4CC(C3)CC2C4)c2ccccc2)cc1[N+](=O)[O-] (stereo not given) | 3.9 µM (active) | – |
| CC1CCN(C(=O)C(C)OC(=O)c2ccc(S(C)(=O)=O)c([N+](=O)[O-])c2)CC1 (stereo not given) | 6.4 µM (active) | – |
| Cc1nc(-c2ccc(S(C)(=O)=O)c([N+](=O)[O-])c2)sc1C(=O)NC1C2CC3CC(C2)CC1C3 (stereo not given) | 4 µM (active) | – |
| CS(=O)(=O)c1ccc(C(=O)OCC(=O)N2CCCc3ccccc32)cc1[N+](=O)[O-] | 2.3 µM (active) | – |
| CC(C)CN1CCN(C(=O)COC(=O)c2ccc(S(C)(=O)=O)c([N+](=O)[O-])c2)CC1 | 42.4 µM (active) | – |
| CC(=O)N1CCN(C(=O)COC(=O)c2ccc([S+](C)(=O)[O-])c([N+](=O)[O-])c2)CC1 | – | inactive |
| Cc1cc(C(=O)OCC(=O)NC(=O)C2CCCCC2)ccc1[N+](=O)[O-] | – | inactive |
| CC(=O)c1cccc(NC(=O)C(C)OC(=O)c2ccc(S(C)(=O)=O)c([N+](=O)[O-])c2)c1 (stereo not given) | 50.9 µM (active) | – |
| CS(=O)(=O)c1ccc(C(=O)OCC(=O)NC(=O)C2CCCCC2)cc1[N+](=O)[O-] | 1.4 µM (active) | – |
| C#CCNC(=O)COC(=O)c1ccc(S(C)(=O)=O)c([N+](=O)[O-])c1 | – | inactive |
| CCN(CC)C(=O)COC(=O)c1ccc(S(C)(=O)=O)c([N+](=O)[O-])c1 | 41.3 µM (active) | – |
| CS(=O)(=O)c1ccc(C(=O)OCC(=O)N2CCCCC2)cc1[N+](=O)[O-] | 20.5 µM (active) | – |
| CS(=O)(=O)c1ccc(C(=O)OCC(=O)NC(=O)NC2CCCCC2)cc1[N+](=O)[O-] | 19.1 µM (active) | – |
| C#CC1(NC(=O)COC(=O)c2ccc(S(C)(=O)=O)c([N+](=O)[O-])c2)CCCCC1 | 9.2 µM (active) | – |
| CC1(C)C2CCC1(C)C(NC(=O)COC(=O)c1ccc(S(C)(=O)=O)c([N+](=O)[O-])c1)C2 (stereo not given) | 4.3 µM (active) | – |
| C[S+](=O)([O-])c1ccc(C(=O)OCC(=O)N2CCN([S+](C)(=O)[O-])CC2)cc1[N+](=O)[O-] | – | inactive |
| Cc1ccc(F)cc1NC(=O)COC(=O)c1ccc(S(C)(=O)=O)c([N+](=O)[O-])c1 | – | inactive |
| CS(=O)(=O)c1ccc(C(=O)OCC(=O)N2CCC(Cc3ccccc3)CC2)cc1[N+](=O)[O-] | 8.2 µM (active) | – |

| SMILES | Potency | outcome |
| --- | --- | --- |
| CS(=O)(=O)c1ccc(C(=O)OCC(=O)N2CCN(c3ccccc3)CC2)cc1[N+](=O)[O-] | 24.7 µM (active) | – |
| CS(=O)(=O)c1ccc(C(=O)OCC(=O)Nc2ccc(OC(F)(F)F)cc2)cc1[N+](=O)[O-] | – | inactive |
| Cc1ccc(-c2csc(-c3ccc(S(C)(=O)=O)c([N+](=O)[O-])c3)n2)cc1 | 36.8 µM (active) | – |
| CC1CCCCN1C(=O)COC(=O)c1ccc(S(C)(=O)=O)c([N+](=O)[O-])c1 (stereo not given) | 11.5 µM (active) | – |
| CS(=O)(=O)c1ccc(C(=O)OCC(=O)N2CCN(C3CCCCC3)CC2)cc1[N+](=O)[O-] | 16.1 µM (active) | – |
| CS(=O)(=O)c1ccc(C(=O)OCC(=O)N2Cc3ccccc3C2)cc1[N+](=O)[O-] | 3 µM (active) | – |
| O=C(COC(=O)c1ccc(Cl)c([N+](=O)[O-])c1)NC1C2CC3CC(C2)CC1C3 (stereo not given) | – | inactive |
| CCc1nc(-c2ccc(S(C)(=O)=O)c([N+](=O)[O-])c2)sc1C(=O)NC1C2CC3CC(C2)CC1C3 (stereo not given) | 3 µM (active) | – |
| O=C(COC(=O)c1cc([N+](=O)[O-])ccc1F)NC1C2CC3CC(C2)CC1C3 (stereo not given) | – | inactive |
| C[S+](=O)([O-])c1ccc(C(=O)OCC(=O)NC2C3CC4CC(C3)CC2C4)cc1 (stereo not given) | – | inactive |
| Cn1cccc1C(=O)NC(=O)COC(=O)c1ccc(S(C)(=O)=O)c([N+](=O)[O-])c1 | 38.4 µM (active) | – |
| O=C(COC(=O)c1ccc(F)c([N+](=O)[O-])c1)NC1C2CC3CC(C2)CC1C3 (stereo not given) | 14.3 µM (active) | – |
| CN1CCN(C(=O)COC(=O)c2ccc(S(C)(=O)=O)c([N+](=O)[O-])c2)CC1 | – | inactive |
| CS(=O)(=O)c1ccc(C(=O)OCC(=O)N2CCN(Cc3ccccc3)CC2)cc1[N+](=O)[O-] | 15.3 µM (active) | – |
| CC(OC(=O)c1ccc(S(C)(=O)=O)c([N+](=O)[O-])c1)C(=O)NC12CC3CC(CC(C3)C1)C2 (stereo not given) | 2.1 µM (active) | – |
| CN(C(=O)COC(=O)c1ccc(S(C)(=O)=O)c([N+](=O)[O-])c1)c1ccccc1 | 1.6 µM (active) | – |
| CS(=O)(=O)c1ccc(C(=O)OCC(=O)Nc2cc(C(F)(F)F)ccc2Cl)cc1[N+](=O)[O-] | – | inactive |
| CCCC1CCN(C(=O)COC(=O)c2ccc(S(C)(=O)=O)c([N+](=O)[O-])c2)CC1 | 3.3 µM (active) | – |
| CS(=O)(=O)c1ccc(C(=O)OCC(=O)N2CC(=O)Nc3ccccc32)cc1[N+](=O)[O-] | 3.8 µM (active) | – |
| CS(=O)(=O)c1ccc(C(=O)OCC(=O)N2CCN(CCC3CCCCC3)CC2)cc1[N+](=O)[O-] | 7.6 µM (active) | – |
